Reference: PubChem BioAssay AID1159580 (chemical genetic matrix, 2015)
Values joined by “and” are separate entries in the source; they are usually repeats but may differ in a detail not shown here. Equal entries are not always repeated. About 2,000 (36%) of roughly 5,500 compounds were called active. Roughly 18% stayed inconclusive and do not appear here. No stated cut-off is given here; in the data, active means normalized growth mostly below about 0.91 (no sharp cut-off); inconclusive means no clear call, values can overlap the other calls; inactive means mostly above about 0.92. Some of the results follow.

Assay: chemical genetic growth profiling, strain panel (AID 1159580);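 further: tested at 20 µM; growth read once vehicle control cultures reached saturation at 30 °C; 1 = growth at the plate median or of vehicle wells; lower values mean less growth of the strain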
Details: S. cerevisiae deletion strains, growth OD

Measured: normalized growth

CCC(C)C(=O)O[C@@H]1C[C@@]2(C)[C@H](c3ccoc3)OC(=O)CC23OC2(C)OC34[C@H](OC(=O)C(C)C)[C@@]3(O)[C@@H](OC(=O)C5(C)OC5C)[C@@]5(C)C[C@]3(O)[C@@](C)([C@H]5CC(=O)OC)C14O2 (stereo partly specified)
inactive: locus YAL021C, strain ccr4, active compounds read low 1.03 | locus YAL026C, strain drs2, active compounds read low 0.981 | locus YAL030W, strain snc1, active compounds read low 0.996 | locus YBL061C, strain skt5, active compounds read low 1 | locus YBR009C, strain hhf1, active compounds read low 1.02 | locus YBR021W, strain FUR4, active compounds read low 1.07 | locus YBR023C, strain chs3, active compounds read low 1 | locus YBR171W, strain sec66, active compounds read low 0.988 | locus YBR229C, strain ROT2, active compounds read low 1.01 | locus YBR231C, strain swc5, active compounds read low 0.996 | locus YBR279W, strain paf1, active compounds read low 0.995 | locus YCL011C, strain gbp2, active compounds read low 1 | locus YCL016C, strain dcc1, active compounds read low 1.01 | locus YCL029C, strain bik1, active compounds read low 0.994 | locus YCL061C, strain MRC1, active compounds read low 1 | locus YCL069W, strain vba3, active compounds read low 0.995 | locus YCR088W, strain abp1, active compounds read low 0.999 | locus YDL005C, strain med2, active compounds read low 1.02 | locus YDL035C, strain GPR1, active compounds read low 0.974 | locus YDL040C, strain nat1, active compounds read low 0.996 | locus YDL074C, strain BRE1, active compounds read low 1.01 | locus YDL101C, strain DUN1, active compounds read low 1.03 | locus YDL185W, strain tfp1, active compounds read low 1.01 | locus YDL192W, strain arf1, active compounds read low 0.987 | locus YDR001C, strain nth1, active compounds read low 0.999 | locus YDR069C, strain doa4, active compounds read low 0.991 | locus YDR101C, strain arx1, active compounds read low 0.977 | locus YDR150W, strain NUM1, active compounds read low 1 | locus YDR159W, strain sac3, active compounds read low 0.981 | locus YDR162C, strain NBP2, active compounds read low 0.993 | locus YDR195W, strain ref2 1.03 | locus YDR297W, strain sur2, active compounds read low 0.992 | locus YDR318W, strain mcm21, active compounds read low 1.01 | locus YDR334W, strain swr1, active compounds read low 1 | locus YDR335W, strain msn5, active compounds read low 0.997 | locus YDR388W, active compounds read low 1.01 | locus YDR392W, strain spt3, active compounds read low 0.998 | locus YDR502C, strain sam2, active compounds read low 1.03 | locus YEL003W, strain gim4, active compounds read low 1 | locus YEL037C, strain rad23, active compounds read low 1.01 | locus YEL061C, strain CIN8 (second series), active compounds read low 1 | locus YEL061C, strain CIN8, active compounds read low 1 | locus YER015W, strain faa2, active compounds read low 1.01 | locus YER016W, strain bim1, active compounds read low 1 | locus YER110C, active compounds read low 1.02 | locus YER111C, strain swi4, active compounds read low 0.99 | locus YER155C, strain BEM2 (second series), active compounds read low 1.02 | locus YER155C, strain BEM2, active compounds read low 1.01 | locus YER167W, strain BCK2, active compounds read low 0.995 | locus YFR010W, strain ubp6, active compounds read low 1.01 | locus YGL078C, strain dbp3, active compounds read low 1.03 | locus YGL086W, strain mad1, active compounds read low 1.02 | locus YGL167C, strain pmr1, active compounds read low 0.993 | locus YGL173C, strain kem1, active compounds read low 0.977 | locus YGL227W, strain vid30, active compounds read low 0.992 | locus YGL240W, strain doc1, active compounds read low 1 | locus YGL248W, strain PDE1, active compounds read low 1.03 | locus YGL253W, strain hxk2, active compounds read low 0.986 | locus YGR135W, strain pre9, active compounds read low 1.06 | locus YGR252W, strain gcn5, active compounds read low 1.15 | locus YHR013C, strain ard1, active compounds read low 1.01 | locus YHR027C, strain rpn1, active compounds read low 0.996 | locus YHR030C, strain SLT2, active compounds read low 1.05 | locus YHR079C, strain IRE1 (second series), active compounds read low 1 | locus YHR079C, strain IRE1, active compounds read low 1.04 | locus YHR094C, strain hxt1, active compounds read low 1.01 | locus YHR129C, strain ARP1, active compounds read low 1.02 | locus YHR142W, strain chs7, active compounds read low 0.994 | locus YHR200W, strain rpn10, active compounds read low 1.03 | locus YIL066C, strain RNR3, active compounds read low 0.982 | locus YIL073C, strain SPO22, active compounds read low 1 | locus YIL125W, strain kgd1, active compounds read low 1 | locus YIR030C, strain dcg1, active compounds read low 1 | locus YJL092W, strain hpr5, active compounds read low 1.01 | locus YJL095W, strain BCK1 (second series), active compounds read low 1.02 | locus YJL095W, strain BCK1, active compounds read low 1.06 and 1.02 | locus YJL115W, strain asf1, active compounds read low 1.01 | locus YJL129C, strain trk1, active compounds read low 0.98 | locus YJL134W, strain LCB3, active compounds read low 1 | locus YJL154C, strain vps35, active compounds read low 0.993 | locus YJL164C, strain tpk1, active compounds read low 0.996 | locus YJL166W, strain qcr8, active compounds read low 0.989 | locus YJL168C, strain set2, active compounds read low 1.01 | locus YJL187C, strain SWE1 (second series), active compounds read low 1.04 | locus YJL187C, strain SWE1, active compounds read low 1
active: locus YDR137W, strain rgp1, active compounds read low 0.651
